Test results as given in PubChem BioAssay AID720531 (The Scripps Research Institute Molecular Screening Center, 2013).
Among all 1,000 compounds or so, about 270 (27%) were called active. The list is a sample of the results. A number with no mark means an inactive call. Rule as the data show it: active = inhibition above about 14%; inactive = the rest.

Target: Methyl-CpG-binding domain protein 2 (Homo sapiens) (UniProt Q9UBB5)
Experiment: MBD2-DBD methyl-oligonucleotide interaction blockers – biochemical, TR-FRET, DNA-binding domain, human, confirmation (AID 720531)
Conditions: TR-FRET MBD2-DBD binding to methylated oligonucleotide; at 4.4 µM; stronger effect = higher value

Sequence of Methyl-CpG-binding domain protein 2 (Homo sapiens) (Q9UBB5 whole entry, looked up, the tested form may be a part): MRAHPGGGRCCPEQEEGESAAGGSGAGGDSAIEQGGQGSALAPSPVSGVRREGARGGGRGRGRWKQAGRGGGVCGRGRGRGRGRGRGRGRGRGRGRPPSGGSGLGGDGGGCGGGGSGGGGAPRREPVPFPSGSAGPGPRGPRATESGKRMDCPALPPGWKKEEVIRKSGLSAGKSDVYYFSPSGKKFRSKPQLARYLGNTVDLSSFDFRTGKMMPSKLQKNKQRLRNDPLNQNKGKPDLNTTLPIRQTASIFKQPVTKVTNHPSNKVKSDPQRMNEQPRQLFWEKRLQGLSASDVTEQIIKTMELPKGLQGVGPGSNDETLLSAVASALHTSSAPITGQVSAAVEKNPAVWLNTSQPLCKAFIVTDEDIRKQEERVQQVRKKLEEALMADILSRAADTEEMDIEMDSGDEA

SMILES	inhibition
COc1ccc(N2C(=O)/C(=C/c3ccco3)C(=O)NC2=S)cc1	88.4% (active)
O=C1NC(=O)N(Cc2ccco2)C(=O)/C1=C\c1ccc(-c2ccc(F)cc2)o1	4.49%
Cc1cc(/C=C2/C(=O)NC(=O)N(Cc3ccco3)C2=O)c(C)n1-c1ccc(C(=O)O)cc1	3.26%
